Where “and” joins values, the source holds several entries; their conditions need not be identical. Identical values can stand only once. Values without a mark were called inactive. Records with an inconclusive call do not appear. Calls of active or inactive are those of the source. Unless noted, calls come from the whole dose curve.

We go through nine compounds from PubChem BioAssay (Tox21).

A short description of assay [1]: Nuclear factor erythroid 2-related factor 2/antioxidant responsive element (Nrf2/ARE) small molecule agonists: qHTS cell viability counter screen in human keratinocytes (AID 1919968; active = well fitted curve in the direction sought with a large enough effect in the repeat runs; an effect the other way counts as inactive or inconclusive; note: nearly all actives have a fitted effect of over 55% in size; note: potency is the fitted concentration of half-maximal effect). The gist of the method:
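Fluorescence read-out from CellTiter-Fluor after 1 h at 37 C. Wells held HaCaT-derived ARE-luciferase reporter cells (1,500/well) treated 23 h with DMSO-dissolved compounds. Run in the same wells as the luciferase agonist read.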
Background: In qHTS, concentration-response curves come from the screen itself.

Assay [2] has as its target Gonadotropin-releasing hormone receptor (Homo sapiens) (UniProt P30968). Description: Human gonadotropin-releasing hormone receptor (GnRHR) small molecule agonists, calcium flux assay in GnRHR-HEK293 cells (AID 1920063). Note: nearly all actives have a fitted effect of over 35% in size. The gist of the method: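 Calcium-dye fluorescence, Ex/Em=480/540, recorded every 1 sec over 3 min after compound addition to GnRHR-HEK293 cells. Cells had been seeded 18 hours earlier and dye-loaded for 1 hour at 37 C. Fifteen concentrations, triplicates.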
(In general: Calcium flux is commonly read through the fluorescence of an indicator in the cells.)

For assay [3], the target named is KiSS-1 receptor (Homo sapiens) (UniProt Q969F8). Description: Human kisspeptin (KISS1R) small molecule agonists, calcium flux assay in KISS1R-HEK293 cells (AID 1920064; active = well fitted curve in the direction sought with a large enough effect in the repeat runs; an effect the other way counts as inactive or inconclusive). The gist of the method:
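Calcium flux read-out: kinetic fluorescence at Ex/Em=480/540, 1 s intervals over 3 min, after pin-tool compound addition to dye-loaded KISS1R-HEK293 cells. Fifteen concentrations, triplicates.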

Assay [4] is described as follows: G protein-coupled receptor (GPCR) small molecule agonists, calcium flux assay: HEK293 wild type cell line counter screen (AID 1920065). The gist of the method: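 Agonist mode; 18 h seeding at 37 C, 1 h dye load at 37 C; compounds pinned from DMSO, ATP as positive control; kinetic fluorescence 480/540 nm, 3 min, 1 s reads; 15 concentrations, triplicate.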
A short description of assay [5]: p53 small molecule agonists, cell-based qHTS assay with human liver microsomes: qHTS cell viability counter screen (AID 1963579). Note: nearly all actives have a fitted effect of over 45% in size. The gist of the method: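 Metabolically activated exposure: compounds, human liver microsomes and NADPH (0.5 mg/mL final apiece) were added to p53RE-bla cells seeded 5 h earlier, left 16 h at 37 C, and then assessed for viability by CellTiter-Glo luminescence.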

Assay [6] is described as follows: p53 small molecule agonists, cell-based qHTS assay with rat liver microsomes: qHTS cell viability counter screen (AID 1963580). Note: nearly all actives have a fitted effect of over 45% in size. The gist of the method:
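After the beta-lactamase ratio was read, CellTiter-Glo was added to the same wells and luminescence measured at 30 min; cells had been treated 16 h at 37 C with compounds, rat liver microsomes and NADPH (0.5 mg/mL final each).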

Assay [7] addresses 5-hydroxytryptamine receptor 2A (Homo sapiens) (UniProt P28223). The assay can be described thus: 5-hydroxytryptamine receptor 2A (HTR2A) small molecule antagonists, cell-based qHTS assay (AID 1963586). Note: nearly all actives have a fitted effect of over 45% in size. Note: potency is the fitted concentration of half-maximal effect. The gist of the method:
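CHO cells stably expressing human HTR2A were plated for 18 h at 37 C, then loaded with calcium dye for 1 h. Compounds were preincubated 5 min at room temperature before DOI (4 nM solution) was added. Kinetic fluorescence was read for 3 min.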

Assay [8] addresses Muscarinic acetylcholine receptor M1 (Homo sapiens) (UniProt P11229). The assay can be described thus: Cholinergic receptor muscarinic 1 (CHRM1) small molecule antagonists, cell-based qHTS assay (AID 1963588). Note: nearly all actives have a fitted effect of over 40% in size. The gist of the method:
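Compounds were tested at 15 concentrations in three independent runs. Dye-loaded CHRM1-CHO cells were exposed 5 min at room temperature before stimulation by acetylcholine added at 50nM. Intracellular calcium was read kinetically on FDSS for 3 min.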

For assay [9] the target is unchanged. Description: Cholinergic receptor muscarinic 1 (CHRM1) small molecule agonists, cell-based qHTS assay (AID 1963589). Note: nearly all actives have a fitted effect of over 35% in size. The gist of the method: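 Calcium flux read-out: kinetic fluorescence at 1 sec intervals after pin-tool compound addition to dye-loaded CHRM1-CHO cells (human M1). Agonist mode; 15 concentrations tested in triplicate independent runs.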
A short description of assay [10]: cAMP Responsive Elements (CRE) small molecule agonists, cell-based qHTS assay (AID 1963590). The gist of the method: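 Beta-lactamase reporter readout: LiveBLAzer B/G FRET substrate, 2 h at room temperature, added after 3 h compound treatment of CRE-bla HEK 293T cells at 37 C/5% CO2.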
Assay [11] can be described thus: cAMP Responsive Elements (CRE) small molecule antagonists, cell-based qHTS assay (AID 1963591; active = well fitted inhibition curve with a large enough effect in the signal ratio in the repeat runs, not every such curve was filed as active; the % refers to the signal ratio). The gist of the method: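 HEK293T CRE-bla; 18 h preincubation; compound pin-transfer; NKH477 0.25 uM final, 3 h, 37 C; LiveBLAzer FRET substrate 2 h RT.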
For assay [12], the target named is Beta-2 adrenergic receptor (Homo sapiens) (UniProt P07550). Description: Adrenergic beta2 receptor (ADRB2) small molecule antagonists, cell-based qHTS assay (AID 1963592). Note: series mostly up to about 92 µM; nearly all actives have a fitted effect of over 50% in size. The gist of the method:
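Assay format: CHO-ADRB2 cells, 18-20hr seeding at 37C/5% CO2, then compound plus 1nM isoproterenol agonist mix for 0.5hr RT. Homogeneous time-resolved fluorescence cAMP detection after 1hr, expressed as 665/615 nm ratio.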

The target is the same in assay [13]. The assay can be described thus: Adrenergic beta2 receptor (ADRB2) small molecule agonists, cell-based qHTS assay (AID 1963593).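 Note: CHO cells stably overexpressing human ADRB2.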 The gist of the method:
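CHO cells stably over-expressing ADRB2 were plated overnight at 37C, then dosed with compounds plus a stimulation mix containing 100uM IBMX and 25uM Ro-20-1724 for 0.5hr at room temperature. cAMP was measured by HTRF competition, 1hr.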

In assay [14] the target is D(2) dopamine receptor (Homo sapiens) (UniProt P14416). Description: Dopamine D2 receptor (DRD2) small molecule agonists, cell-based qHTS assay (AID 1963594). Note: nearly all actives have a fitted effect of over 35% in size. The gist of the method:
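HEK293 cells stably expressing human DRD2, pre-treated with PDE inhibitor Ro20-1724 (0.1 mM final) and compound 10 min at room temperature, then stimulated with NKH477 (200nM […]) for 30 min. cAMP read by HTRF (665/620 nm).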

The target is the same in assay [15]. Description: Dopamine D2 receptor (DRD2) small molecule antagonists, cell-based qHTS assay (AID 1963595; active = well fitted inhibition curve with a large enough effect in the signal ratio in the repeat runs, with a control signal flat; the % refers to the signal ratio; note: potency is the fitted concentration of half-maximal effect). The gist of the method: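 Antagonist mode in DRD2-HEK293 cells: after compound addition with 0.1 mM Ro20-1724, cells received quinpirole (12 nM) and NKH477 (200 nM) for 30 min at room temperature; HTRF cAMP read after 1 h detection.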
Assay [16] can be described thus: p53 small molecule agonists, cell-based qHTS assay: qHTS cell viability counter screen (AID 1963581). Note: nearly all actives have a fitted effect of over 45% in size. The gist of the method: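 Cytotoxicity read-out: ATP-based luminescence (CellTiter-Glo, 30 min RT) measured in the same wells as the p53 reporter assay, HCT-116 p53RE-bla cells, 16 h compound exposure at 37 C.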
Assay [17] concerns the target 5-hydroxytryptamine receptor 2A (Homo sapiens) (UniProt P28223). Description: 5-hydroxytryptamine receptor 2A (HTR2A) small molecule agonists, cell-based qHTS assay (AID 1963587). Note: nearly all actives have a fitted effect of over 30% in size. Note: potency is the fitted concentration of half-maximal effect. The gist of the method: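 CHO cells stably expressing human HTR2A, plated 18 h, loaded with calcium dye 1 h at 37 C. Agonist mode: compounds added and intracellular calcium fluorescence recorded kinetically for 2 min at 1 sec intervals.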

Assay [18] in a line: p53 small molecule agonists, cell-based qHTS assay with human liver microsomes (AID 1963577). The gist of the method: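 In this qHTS, p53 response-element beta-lactamase cells receive test compound together with a microsome/NADPH activating system (0.5 mg/mL final each) and are incubated 16 h at 37 C before LiveBLAzer fluorescence detection.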
Assay [19] is described as follows: p53 small molecule agonists, cell-based qHTS assay with rat liver microsomes (AID 1963578). The gist of the method:
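Agonist mode in p53RE-bla reporter cells, with compounds co-incubated 16 h at 37 C alongside 0.5 mg/mL rat liver microsomes and 0.5 mg/mL NADPH (final), followed by a 2 h LiveBLAzer detection step.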

Assay [20] can be described thus: p53 small molecule agonists, cell-based qHTS assay (AID 1963582; active = well fitted activation curve with a large enough effect in the signal ratio in the repeat runs, not every such curve was filed as active; the % refers to the signal ratio). The gist of the method: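 Fluorescence intensity read-out of a beta-lactamase reporter under a p53 response element. Cells were exposed to DMSO-dissolved compounds for 16 h at 37 C, then developed with FRET substrate for 2 h at RT.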

Gonadotropin-releasing hormone receptor (Homo sapiens), sequence (P30968 whole entry, looked up): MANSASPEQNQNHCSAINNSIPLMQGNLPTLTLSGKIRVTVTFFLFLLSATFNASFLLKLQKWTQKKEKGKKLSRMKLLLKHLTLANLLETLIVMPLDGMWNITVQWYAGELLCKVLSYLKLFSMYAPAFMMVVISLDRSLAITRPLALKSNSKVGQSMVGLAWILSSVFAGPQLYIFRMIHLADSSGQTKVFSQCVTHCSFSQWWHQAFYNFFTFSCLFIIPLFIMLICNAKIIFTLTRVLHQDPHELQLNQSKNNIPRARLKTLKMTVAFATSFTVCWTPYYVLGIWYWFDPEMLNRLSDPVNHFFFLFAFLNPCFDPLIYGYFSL
Muscarinic acetylcholine receptor M1 (Homo sapiens), sequence (P11229 whole entry, looked up): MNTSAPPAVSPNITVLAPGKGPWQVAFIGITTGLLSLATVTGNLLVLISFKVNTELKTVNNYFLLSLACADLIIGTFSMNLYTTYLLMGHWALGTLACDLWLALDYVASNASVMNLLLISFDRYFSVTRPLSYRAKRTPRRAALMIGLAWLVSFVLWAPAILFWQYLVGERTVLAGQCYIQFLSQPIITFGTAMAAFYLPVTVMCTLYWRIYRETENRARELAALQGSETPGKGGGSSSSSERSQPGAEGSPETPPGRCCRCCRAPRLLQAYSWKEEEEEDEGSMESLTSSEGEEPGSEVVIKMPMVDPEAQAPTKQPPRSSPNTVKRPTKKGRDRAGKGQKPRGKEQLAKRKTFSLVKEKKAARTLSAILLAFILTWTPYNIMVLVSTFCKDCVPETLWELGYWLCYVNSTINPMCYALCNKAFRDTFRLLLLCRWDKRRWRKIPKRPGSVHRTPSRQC
D(2) dopamine receptor (Homo sapiens), sequence (P14416 whole entry, looked up): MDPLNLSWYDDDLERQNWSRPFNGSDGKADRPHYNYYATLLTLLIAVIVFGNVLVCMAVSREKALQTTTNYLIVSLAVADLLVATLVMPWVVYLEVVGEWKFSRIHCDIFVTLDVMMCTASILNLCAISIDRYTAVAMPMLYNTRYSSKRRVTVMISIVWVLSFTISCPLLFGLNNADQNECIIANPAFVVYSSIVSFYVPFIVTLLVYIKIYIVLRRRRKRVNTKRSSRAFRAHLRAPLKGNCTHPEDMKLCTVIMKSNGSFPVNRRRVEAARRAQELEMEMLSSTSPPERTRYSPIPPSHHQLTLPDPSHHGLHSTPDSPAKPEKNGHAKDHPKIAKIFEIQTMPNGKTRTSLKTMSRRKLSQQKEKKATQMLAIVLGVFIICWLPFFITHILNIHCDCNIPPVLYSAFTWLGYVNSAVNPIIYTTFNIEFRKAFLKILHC
Beta-2 adrenergic receptor (Homo sapiens), sequence (P07550 whole entry, looked up): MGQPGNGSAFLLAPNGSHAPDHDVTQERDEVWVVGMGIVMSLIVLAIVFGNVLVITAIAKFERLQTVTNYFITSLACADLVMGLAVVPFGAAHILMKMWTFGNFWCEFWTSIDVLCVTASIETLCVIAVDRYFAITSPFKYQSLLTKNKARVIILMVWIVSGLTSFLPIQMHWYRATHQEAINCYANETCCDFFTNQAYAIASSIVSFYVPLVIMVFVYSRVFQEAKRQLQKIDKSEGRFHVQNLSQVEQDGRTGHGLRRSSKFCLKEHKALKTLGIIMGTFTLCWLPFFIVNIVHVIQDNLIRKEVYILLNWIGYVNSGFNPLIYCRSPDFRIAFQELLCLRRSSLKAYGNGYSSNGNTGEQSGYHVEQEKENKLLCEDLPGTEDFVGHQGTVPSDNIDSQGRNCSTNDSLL
5-hydroxytryptamine receptor 2A (Homo sapiens), sequence (P28223 whole entry, looked up): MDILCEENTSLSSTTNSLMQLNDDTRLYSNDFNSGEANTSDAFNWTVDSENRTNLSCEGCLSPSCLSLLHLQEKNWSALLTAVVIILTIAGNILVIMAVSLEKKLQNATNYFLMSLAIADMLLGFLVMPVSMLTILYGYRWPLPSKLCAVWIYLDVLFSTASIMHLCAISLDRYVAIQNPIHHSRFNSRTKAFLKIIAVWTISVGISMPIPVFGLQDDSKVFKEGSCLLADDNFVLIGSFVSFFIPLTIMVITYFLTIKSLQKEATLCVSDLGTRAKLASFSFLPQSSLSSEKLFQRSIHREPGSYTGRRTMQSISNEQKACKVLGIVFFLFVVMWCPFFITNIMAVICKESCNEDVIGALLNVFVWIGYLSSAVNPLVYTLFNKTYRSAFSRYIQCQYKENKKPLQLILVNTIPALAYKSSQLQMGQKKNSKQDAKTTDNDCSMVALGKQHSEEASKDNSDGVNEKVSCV
KiSS-1 receptor (Homo sapiens), sequence (Q969F8 whole entry, looked up): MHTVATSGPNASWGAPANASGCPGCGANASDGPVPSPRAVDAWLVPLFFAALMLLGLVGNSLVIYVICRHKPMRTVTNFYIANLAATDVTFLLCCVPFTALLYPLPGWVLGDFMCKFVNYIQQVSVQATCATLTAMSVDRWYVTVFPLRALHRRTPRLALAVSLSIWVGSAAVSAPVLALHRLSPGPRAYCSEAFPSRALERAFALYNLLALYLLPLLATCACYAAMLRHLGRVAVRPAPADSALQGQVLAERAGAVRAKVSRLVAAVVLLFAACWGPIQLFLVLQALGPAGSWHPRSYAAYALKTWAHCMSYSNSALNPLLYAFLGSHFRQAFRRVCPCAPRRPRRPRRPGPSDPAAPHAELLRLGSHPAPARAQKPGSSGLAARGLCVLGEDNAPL

With `[Cl-].[Cl-].[Cl-].[Yb+3]`, the Potency entry in assay [1], in [2], in assay [3], in assay [4], in assay [5] and in [6] was “inactive” throughout. In addition, the Potency entry in [7], in [8], in assay [9], in [10], in assay [11] and in [12] was “inactive” each time. In addition, the Potency result in assay [13], in [14] and in assay [15] was “inactive” each time.

For `CCNC(=O)NC(=O)/C(C#N)=N/OC`, the Potency entry in assay [1], in [2], in assay [3], in [4], in assay [6] and in assay [16] was “inactive” each time. In addition, the Potency entry in assay [7], in assay [17], in assay [8], in assay [9], in [11] and in [12] was “inactive” throughout. Moreover, the Potency result in [14] was “inactive”.

`CCCCn1cc[n+](C)c1` (tested in a mixture with another compound): the Potency entry in assay [1], in [2], in [3], in [4], in assay [5] and in [6] was “inactive” each time. Besides, the Potency entry in [16], in assay [17], in assay [8], in assay [9], in assay [10] and in assay [11] was “inactive” each time. Besides, the Potency entry in [12] and in assay [15] was “inactive” each time.

As to `CCOC(=O)N(C)C(=O)CSP(=S)(OCC)OCC`, the Potency result in assay [1], in assay [2], in [3], in assay [18], in assay [19] and in assay [5] was “inactive” in each case. For the same compound, the Potency result in [6], in [16], in assay [20], in [7], in assay [17] and in assay [9] was “inactive” in each case. For the same compound, the Potency result in assay [10], in assay [12] and in [14] was “inactive” each time.

In the case of `Nc1ccc([N+](=O)[O-])cc1[N+](=O)[O-]`, the Potency result in assay [1], in assay [2], in assay [3], in [4], in assay [5] and in [6] was “inactive” each time. Besides, the Potency entry in assay [16], in assay [17], in [8], in assay [9], in assay [10] and in assay [11] was “inactive” in each case. Also, the Potency entry in [12] and in [15] was “inactive” throughout.

For `O=[N+]([O-])c1ccc(Nc2ccccc2)cc1`, the Potency was 61600 nM (active) in assay [1]; 16.9 µM (active) and 16.8 µM (active) in assay [7]. The Potency result in [2], in assay [3], in assay [18], in [19], in assay [6] and in assay [17] was “inactive” throughout. Also, the Potency entry in assay [8], in assay [9], in [12], in assay [14] and in [15] was “inactive” each time.

Consider `O=C1NCN(c2ccccc2)C12CCN(CC1COc3ccccc3O1)CC2` (stereo not given), for which the Potency result in assay [1], in assay [2], in assay [3], in assay [18], in assay [19] and in assay [5] was “inactive” each time. In addition, the Potency result in assay [6], in assay [16], in [8], in assay [9] and in [14] was “inactive” each time. Further, the values for the Potency in assay [17] and in [15] were 42.5 nM (active) and 37.6 nM (active), respectively.

For the compound `O=[N+]([O-])C(Br)(CO)CO`, the Potency entry in assay [1], in assay [2], in [3], in assay [4], in assay [5] and in assay [6] was “inactive” throughout. Further, the Potency result in assay [7], in assay [8], in assay [9] and in [10] was “inactive” each time.

Take `CCCSP(=O)(OCC)SCCC`: the Potency entry in [1], in assay [2], in [3], in [4], in assay [5] and in assay [6] was “inactive” each time. In addition, the Potency entry in assay [7], in [17], in assay [8], in assay [9], in [12] and in [14] was “inactive” throughout. Further, the Potency result in [15] was “inactive”.
